# High-throughput results from PubChem BioAssay.
# ABCB6 inh 2: inhibitors of human ABC transporter ABCB6 | Q9NP58 | K562-ABCB6 porphyrin accumulation, flow cytometry, 1 h; active compounds read low | fluorescence ratio to DMSO, % at 10 µM | 0.19% of 360,000 active | AID 602162;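 active = fluorescence ratio to DMSO below 75%, the collection mean minus 3 SD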;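 also: signal is porphyrin accumulated inside mitochondria; 100% equals median channel fluorescence of DMSO control wells; lower ratio means ABCB6 inhibition with less porphyrin fluorescence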
# DAGLB inhibitor: diacylglycerol lipase beta (human) inhibition; HEK293T DAGLB membrane lysate, EnzChek fluorogenic substrate; inhibition, % at 5.17 µM; 0.059% of 340,000 active; in the data active = inhibition above about 34%;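 also: 0% = enzyme with vehicle and 100% = wells lacking enzyme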
# iPSC survival up: hiPSC single-cell survival enhancement. 0.044% of 360,000 active. ATPlite luminescence; 100% = ROCK inhibitor wells, 0% = DMSO. survival enhancement, % at 20 µM; in the data active = survival enhancement above about 18%;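 also: cells exposed to compounds for 16 hours before the ATP read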
# ANO1 activ: mouse TMEM16A channel activation, primary screen | Q8BHY3 | HEK293 TMEM16A/YFP-H148Q/I152L, iodide quench fluorescence; active compounds read low | B-score at 10 µM | 0.3% of 340,000 active | AID 623877;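 active = fluorescence-ratio B-score plate-corrected deviation score at least 3 library SD below zero, with starting fluorescence score within 5 deviations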;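 also: channel opened by trigger with iodide after compound preincubation; score built on the fluorescence ratio of max minus min over baseline; more negative score means more quench and so TMEM16A activation or potentiation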
# ANO1 block: inhibitors of mouse TMEM16A calcium-activated chloride channel. HEK293 TMEM16A/YFP iodide influx fluorescence, ionomycin. Q8BHY3. normalized B-score (activity score, 25-100; higher = stronger inhibition) at 10 µM. 1.2% of 310,000 active;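 active = ratio plate-corrected score three or more library SD toward inhibition, starting fluorescence score within five deviations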;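 also: score derived from kinetic fluorescence span divided by baseline fluorescence per well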
# TMEM16A reconf: re-confirmation of mouse TMEM16A chloride channel inhibitors; shares compounds with ANO1 block; HEK293 TMEM16A/YFP-H148Q, iodide quench fluorescence; ionomycin added to raise cell calcium; inhibition, % at 10 µM; 39% of 2,300 active;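 active = mean duplicate percent inhibition, scaled so buffer wells are 0 and the reference blocker 100, over three buffer SD above buffer mean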
# TMEM16A Ca cntr: alters calcium mobilization in TMEM16A HEK293 cells, counter-screen; shares compounds with ANO1 block; TMEM16A/YFP HEK293, Fluo4 calcium mobilization; calcium response (% of ionomycin), % at 10 µM; 2% of 2,300 active; AID 652231;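 active = duplicate-averaged calcium signal over 20% of the ionomycin maximum, relative to buffer baseline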;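 also: each well's signal is peak minus trough fluorescence divided by its pre-addition baseline; 0% = buffer wells and 100% = ionomycin wells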
# YFP-HEK293 quench: parental YFP-HEK293 iodide quench counter-screen activity | shares compounds with ANO1 block | ionomycin | YFP ratio F(max-min)/F0 at 10 µM | AID 652233 | 2,300 tested, under 10 active;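 active = yellow fluorescent protein signal ratio exceeding the buffer control mean by over 5 SD of those controls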;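 also: ratio is mean of duplicate wells from kinetic YFP trace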
# ClC-1 inh: rat ClC-1 inhibition, TMEM16A specificity screen; shares compounds with ANO1 block; CHO ClC-1-YFP, iodide influx fluorescence quench; iodide control reads 0, buffer control 100; ratio percent, % at 10 µM; 2,300 tested, under 10 active;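 active = duplicate-mean ratio percent above the mean of iodide-only control wells, which defines zero, plus 5 of their SD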;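 also: higher percent means stronger block of ClC-1 iodide influx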
# Target sequence (P35524 whole entry, looked up): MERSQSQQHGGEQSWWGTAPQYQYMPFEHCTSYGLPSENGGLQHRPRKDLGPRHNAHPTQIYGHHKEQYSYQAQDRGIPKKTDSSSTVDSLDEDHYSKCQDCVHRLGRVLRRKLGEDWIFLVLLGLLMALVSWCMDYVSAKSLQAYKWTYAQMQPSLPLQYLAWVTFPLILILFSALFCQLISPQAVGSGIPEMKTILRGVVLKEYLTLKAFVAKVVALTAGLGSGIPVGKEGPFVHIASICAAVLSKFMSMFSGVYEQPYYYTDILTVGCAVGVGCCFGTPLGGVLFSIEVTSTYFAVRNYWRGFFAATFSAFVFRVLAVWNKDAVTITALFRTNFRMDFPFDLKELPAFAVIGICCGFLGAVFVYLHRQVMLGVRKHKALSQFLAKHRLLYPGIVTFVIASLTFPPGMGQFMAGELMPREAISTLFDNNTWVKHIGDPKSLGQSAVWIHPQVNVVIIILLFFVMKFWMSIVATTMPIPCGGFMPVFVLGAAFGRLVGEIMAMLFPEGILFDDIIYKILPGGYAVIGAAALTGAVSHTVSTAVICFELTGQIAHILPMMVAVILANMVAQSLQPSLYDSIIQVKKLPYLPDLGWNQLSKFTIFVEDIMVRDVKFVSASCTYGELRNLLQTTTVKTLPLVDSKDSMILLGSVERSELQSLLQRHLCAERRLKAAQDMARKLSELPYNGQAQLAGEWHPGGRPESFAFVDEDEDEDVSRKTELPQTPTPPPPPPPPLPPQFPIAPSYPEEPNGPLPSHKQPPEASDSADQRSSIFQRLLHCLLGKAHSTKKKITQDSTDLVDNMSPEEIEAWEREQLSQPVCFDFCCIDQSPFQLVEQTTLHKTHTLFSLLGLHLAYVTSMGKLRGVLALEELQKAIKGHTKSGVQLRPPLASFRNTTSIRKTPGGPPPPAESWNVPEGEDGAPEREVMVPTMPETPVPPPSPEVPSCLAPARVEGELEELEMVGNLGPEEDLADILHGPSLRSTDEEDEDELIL
# ABCB6 inh CP1: human ABCB6 transporter inhibition. shares compounds with ABCB6 inh 2. K562-ABCB6 porphyrin accumulation, flow cytometry, 1 h; active compounds read low. 700 tested, under 10 active. ratio response (% of DMSO), % at 10 µM;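 active = repeat-averaged ratio response below 75% of DMSO, the collection mean minus 3 SD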;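 also: median porphyrin fluorescence at 575 nm with 488 nm excitation from mitochondria; lower ratio means less porphyrin signal so ABCB6 inhibition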
# Starred values were filed as active, the others as inactive; i = inactive; . = not tested or not shown. Compounds with a hit are over-represented: about 1.5% of the library has one in this group of screens.
SMILES,ABCB6 inh 2,DAGLB inhibitor,iPSC survival up,ANO1 activ,ANO1 block,ABCB6 inh CP1,others
C[N+](C)(C)CC1CCCC(C[N+](C)(C)C)C1=O (stereo not drawn),43*,-1,3,i,.,68*,
CCC(=C(c1ccccc1)c1ccc(OCCN(C)C)cc1)c1ccccc1,94,.,0,.,.,.,
C=C(CO)CC1CC(O)[C@]2(C)OC3CC4OC5C[C@]6(C)O[C@]7(C)CCC8OC9C[C@]%10(C)OC%11C(C)=CC(=O)OC%11CC%10OC9C[C@@H](C)C8OC7CC6O[C@]5(C)C/C=C\C4OC3CC2O1 (stereo partly drawn),95,-2,-1,i,i,.,
CC(=NCCc1c[nH]c2ccccc12)c1c(O)n(Cc2ccccc2)c(=O)[nH]c1=O,96,6,0,i,25*,.,TMEM16A reconf=i;TMEM16A Ca cntr=31%*;YFP-HEK293 quench=-1.2;ClC-1 inh=-2
CCCCn1c(O)c(C(C)=NC(C)c2ccccc2)c(=O)[nH]c1=O (stereo not drawn),72*,7,-3,i,i,99,
C[CH2][Hg][S]c1ccccc1C(=O)O,92,-1,-3,i,i,.,
Fc1ccccc1CNCCc1c[nH]c2ccccc12,100,0,0,i,i,.,
CCC(=NCCc1c[nH]c2ccccc12)c1c(O)n(C)c(=O)n(C)c1=O,91,1,-2,i,100*,.,TMEM16A reconf=19%*;TMEM16A Ca cntr=i;YFP-HEK293 quench=-0.97;ClC-1 inh=-26
COc1cc2c(c(OC)c1OC)-c1ccc(OC)c(=O)cc1C(N)CC2 (stereo not drawn),102,1,-2,i,.,.,
CN1C[C@H](CO)C=C2c3cccc4[nH]cc(c34)C[C@H]21,109,-1,-1,i,i,.,
O=C(CCN1CCOCC1)NCC(=O)Nc1ccc(Br)cc1C(=O)c1ccccc1,70*,0,2,i,i,100,
CCOC(=O)[C@]12Cc3cc(C)ccc3[C@H]1N(C1CCCCC1)C(=O)c1cc(OC)ccc12,93,.,-2,.,.,.,
CN1C(=O)C(=Cc2c(OCc3cnc(Cl)s3)ccc3ccccc23)C(=O)N(C)C1=O,103,1,5,i,i,.,TMEM16A reconf=i;TMEM16A Ca cntr=i;YFP-HEK293 quench=-1.2;ClC-1 inh=1
Fc1ccc(CNCCc2c[nH]c3ccccc23)cc1,69*,-2,0,i,i,100,
CCOC(=O)c1c(-n2c(C)cc(/C=C3/C(=O)NC(=O)N(CC)C3=O)c2C)sc2c1CCCC2,73*,3,2,i,i,107,
O=c1c2ccccc2nc(-c2cccs2)n1-c1ccccc1,105,-3,3,i,i,.,
CC(=O)N1CCC2(CC1)CC(=O)c1cc(OCC(=O)N3CCN(C)CC3)ccc1O2,58*,0,-1,i,i,101,
CCCCn1c(O)c(C(CC)=Nc2ccc(OCC)cc2)c(=O)[nH]c1=O,74*,2,5,i,i,98,
